Only a selection was taken, and hits are over-represented in it overall.
TDP1 block = TDP1 (human) enzyme inhibition; recombinant TDP1, AlphaScreen DNA substrate cleavage; 0.28% of 350,000 active; Potency, µM (series often up to 130 µM), without a hit: at the top dose activity change, negative = inhibition, actives largely listed as inhibitors; AID 485290; also: nearly all actives have a fitted effect of over 40% in size
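Compounds were preincubated with Tdp1 (1 nM final) for 15 min at room temperature before substrate (15 nM final) started a 5 min reaction; beads (10 ug/ml final) were then added for 10 min before AlphaScreen detection.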
RECQ1 helicase = inhibitors of human RECQ1 DNA helicase; P46063; RECQ1 DNA unwinding, red fluorescence kinetic read; 0.54% of 240,000 active; Potency, µM (doses to about 57.3 µM), for inactives: top-dose activity, negative = inhibition, hits mostly inhibitors;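 also: plate controls were vehicle for no effect and no enzyme for full effect; nearly all actives have a fitted effect of over 30% in size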
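RECQ1T1 50 nM; forked duplex (20 bp + 30-nt ss tails) 200 nM, ATP 2 mM final; pH 8.0, 2 mM MgCl2, 2.5 ug/ml poly(dI-dC); 15 min compound preincubation; discontinuous kinetic read over 2 h at RT.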
APEX1 inh = APE1 (human) endonuclease inhibition. P27695. recombinant APE1, TAMRA/BHQ-2 abasic DNA cleavage fluorescence. 0.35% of 350,000 active. Potency, µM (series often up to 65.8 µM), inactives show at the top dose activity change, negative = inhibition, usual class: inhibitors;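 also: plate controls were vehicle for no effect and reference inhibitor for full effect; nearly all actives have a fitted effect of over 55% in size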
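Kinetic fluorescence read (525 ex/598 em nm, three reads 60 s apart) of AP-site incision; signal = third minus first read. Enzyme 0.75 nM, dual-labelled THF duplex 50 nM, compound preincubation 15 min RT.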
BLM inh = Bloom syndrome helicase (human) inhibition; 0.2% of 350,000 active; recombinant BLM DNA unwinding, fluorescence dequenching; Potency, µM (doses to about 56.1 µM), for the others: at the highest dose activity change, negative = inhibition, most hits filed as inhibitors; AID 2528; P54132;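 also: plate controls were vehicle for no effect and no enzyme for full effect; nearly all actives have a fitted effect of over 35% in size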
JMJD2E inh = JMJD2E (human) inhibition; JMJD2E catalytic domain, FDH-coupled NADH fluorescence (FDH is formaldehyde dehydrogenase); Potency, µM (titrated, usually from 57.1 µM), inactives show at the highest dose activity change, negative = inhibition, actives largely listed as inhibitors; 1.6% of 230,000 active; active = well fitted inhibition curve with a large enough effect, not every such curve was filed as active; inconclusive = small, poorly fitted or top-dose-only effect, or another doubt; inactive = no such curve, though single readings can be large or run the other way;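 also: 0% = wells with enzyme and -100% = buffer wells without enzyme; nearly all actives have a fitted effect of over 50% in size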
L3MBTL1 block = inhibitors of human L3MBTL1; Q9Y468; AlphaScreen L3MBTL1–H3K9me1 peptide binding; Potency, µM (highest dose often 57.1 µM), for inactives: at the highest dose activity, negative = inhibition, usual class: inhibitors; 0.66% of 230,000 active; AID 485360; also: nearly all actives have a fitted effect of over 60% in size
Target sequence (Q9Y468 whole entry, looked up): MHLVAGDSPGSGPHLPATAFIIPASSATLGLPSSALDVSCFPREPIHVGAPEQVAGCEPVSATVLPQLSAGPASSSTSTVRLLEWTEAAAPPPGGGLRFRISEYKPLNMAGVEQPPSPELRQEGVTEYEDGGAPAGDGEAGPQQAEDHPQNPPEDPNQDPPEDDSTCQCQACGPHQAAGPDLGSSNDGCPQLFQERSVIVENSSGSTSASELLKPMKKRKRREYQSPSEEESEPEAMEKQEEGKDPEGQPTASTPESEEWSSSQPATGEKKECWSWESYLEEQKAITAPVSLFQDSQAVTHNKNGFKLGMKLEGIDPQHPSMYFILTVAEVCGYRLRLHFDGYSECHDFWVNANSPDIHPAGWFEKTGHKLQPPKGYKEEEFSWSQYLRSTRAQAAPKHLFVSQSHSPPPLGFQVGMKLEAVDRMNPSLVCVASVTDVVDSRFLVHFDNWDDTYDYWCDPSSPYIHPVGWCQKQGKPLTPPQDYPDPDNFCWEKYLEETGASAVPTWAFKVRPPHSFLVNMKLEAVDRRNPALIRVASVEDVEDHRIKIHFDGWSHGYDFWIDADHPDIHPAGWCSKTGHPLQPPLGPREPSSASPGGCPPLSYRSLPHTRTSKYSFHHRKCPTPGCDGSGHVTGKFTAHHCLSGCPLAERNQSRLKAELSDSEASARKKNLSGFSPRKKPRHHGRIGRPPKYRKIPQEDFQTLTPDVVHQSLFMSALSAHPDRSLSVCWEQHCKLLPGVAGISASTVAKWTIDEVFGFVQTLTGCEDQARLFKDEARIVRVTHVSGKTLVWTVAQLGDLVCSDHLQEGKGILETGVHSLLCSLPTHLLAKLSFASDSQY
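L3MBTL1 (50 nM) pre-complexed 30 min with biotinylated H3(1-15)K9me1 peptide (75 nM), then compounds added for 30 min at room temperature; AlphaScreen streptavidin donor/nickel chelate acceptor beads (10 ug/mL final) read after 30 min dark incubation.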
* marks the source's active call; other numbers are inactive results; i = inactive; ? = inconclusive; . = no result shown; ! = not confirmed by another sample; [ ] = dose if it differs, or a comment. Unless noted, calls follow the shape of the dose curve; as a rule, active = well fitted curve in the direction sought with a large enough effect; inconclusive = small, poorly fitted or top-dose-only effect, or another doubt; inactive = no such curve, though single readings can be large; an effect the other way counts as inactive or inconclusive. Unless noted, % is scaled to controls: 0 for no effect and ±100 for the full control effect; potency is read from the fitted curve at half-maximal effect.

SMILES	TDP1 block	RECQ1 helicase	APEX1 inh	BLM inh	JMJD2E inh	L3MBTL1 block
CC12CCC(C(=O)N(CSC(=S)N/N=C\c3ccccc3O)C1=O)C2(C)C (centres undefined)	-8%	5%	6%	-5%	2%	5.6µM*
CN(C)c1ccc(NC(=O)CN2CCC(NC(=O)C3CCCCC3)CC2)cc1	12%	.	13%	1%	.	.
Cc1ccc(S(=O)(=O)Oc2ccc(N=Nc3ccc(-c4ccc(N=Nc5c(O)ccc6cc(S(=O)(=O)O)cc(S(=O)(=O)O)c56)c(C)c4)cc3C)cc2)cc1	25%	25µM*	35µM*	.	.	.
CCCCC[C@H](O)/C=C/[C@@H]1[C@H](C/C=C\CCCC(=O)O)[C@@H](O)C[C@H]1O	4%	15%	-3%	5%	3%	.
S=C(Nc1ccccc1)Nc1nc2ccccc2n1CCOc1ccc(Cl)cc1	12%	-11%	2%	-7%	-19%	11µM*
COc1ccc(/C=C2\C(=O)NC(=S)N2C(=O)c2ccc(F)cc2)cc1	20µM*	?	?	?	-20%	?
Oc1ccccc1N=Cc1sc2ccccc2c1Cl	8%	-3%	4%	-2%	22µM*	-1%
O=C1CCCC(O)=C1N=Nc1c(Cl)cc(Cl)cc1Cl	5%	25µM*	?	3%	-10%	-14%
Cc1noc(C)c1-c1cc(NC2CC2)ncn1	40µM*	-3%	5%	-10%	-28%	.
COc1cc(NCc2ccc3nc(N)nc(N)c3c2C)cc(OC)c1OC	19%	i	?	18µM*!	.	.
O=C(Cc1ccc(Cl)cc1)Nc1ccccc1Sc1ccccc1	-10%	-8%	-9%	-7%	5%	58%
CSCC[C@H](NC(=O)[C@H](CCCNC(=N)N)NC(=O)[C@H](Cc1ccc(O)cc1)NC(=O)[C@@H]1CCCN1C(=O)CNC(=O)[C@H](CCC(=O)O)NC(=O)[C@H](CC(=O)O)NC(=O)[C@H](CCCCN)NC(=O)[C@H](CCCCN)NC(=O)[C@H](CCC(=O)O)NC(=O)[C@H](C)N)C(=O)N[C@@H](CCC(=O)O)C(=O)N[C@@H](Cc1cnc[nH]1)C(=O)N[C@@H](Cc1ccccc1)C(=O)N[C@@H](CCCNC(=N)N)C(=O)N[C@@H](Cc1c[nH]c2ccccc12)C(=O)NCC(=O)N[C@@H](CO)C(=O)N1CCC[C@H]1C(=O)N1CCC[C@H]1C(=O)N[C@@H](CCCCN)C(=O)N[C@@H](CC(=O)O)C(=O)O	6%	-14%	-2%	5%	.	.
COC(=O)C1=C(C(=O)OC)[C@@H]2N(C)c3ccc(OC)cc3[C@@]23C[C@@H](C(=O)OC)N(S(=O)(=O)c2cccs2)C3=N1	15%[12.3 µM]	-9%[11.5 µM]	23%[12.4 µM]	1%[12.4 µM]	2%[11.4 µM]	.
CCOc1ccc(/C=c2\sc3nc(-c4ccco4)nn3c2=O)cc1OCC	-1%	i	16%	1%	-2%	-16%
CCCCc1nc2c(c3c1C[C@H](C)OC3)CN(S(=O)(=O)c1ccc(C)cc1)CC2	5%[21 µM]	2%[11.5 µM]	-2%[12.4 µM]	-4%[12.4 µM]	-1%[11.4 µM]	.
CN(C)/[N+]([O-])=N/Oc1cc(ON=[N+]([O-])N2CCN(c3ncccn3)CC2)c([N+](=O)[O-])cc1[N+](=O)[O-]	1%	-6%	-4%	-8%	.	.
CC(C)=CCc1c(O)ccc2c1OC(c1ccc(O)c(O)c1)CC2=O (centres undefined)	3%	-22%	-7%	-7%	?	-23%
COCCN(CCOC)c1nc(C)nc2c1nc(-c1ccccc1)n2CC1CCN(C)CC1	1%	0%	-10%	-2%	?	.
O=C1c2ccccc2C(=O)N1c1cnc2ccccc2c1	1%	.	.	.	.	.
Cc1cnc(CNc2ncncc2-c2ccccc2CN(C)C)cn1	28µM*	i	-3%	3%	-28%	.
CSc1nn(Cc2ccccc2C)c(NC(C)=O)c1S(=O)(=O)c1ccc(C)cc1	0%	.	.	-6%	.	.
COc1ccc(C)cc1Nc1nc(N)c2cc(OC)c(OC)cc2n1	5%	.	2%	20µM*	.	.
CCn1cnc2c(Nc3ccc(Cc4cccnc4)cc3)nc(C#N)nc21	2%	.	.	.	.	.
CCc1ccccc1SCc1noc(C(=O)NCC2CCCO2)c1C(=O)O (centres undefined)	3%	-10%	11%	-14%	3%	7%
C/C=C(/CC[C@@H](C)[C@H]1CC[C@H]2C3=CC[C@H]4[C@H](C)[C@@H](O)CC[C@]4(C)[C@H]3CC[C@]12C)C(C)C	.	.	4%	.	.	.
SMILES	TDP1 block	RECQ1 helicase	APEX1 inh	BLM inh	JMJD2E inh	L3MBTL1 block
O=S(=O)(O)c1cccc2c(N=Nc3ccc(O)c4ncccc34)cccc12	.	.	24µM*	?	.	.
O=C(N/N=C\c1ccc(Sc2ccccn2)o1)c1cccc(Br)c1	6%	-9%	10%	-9%	?	-2%
COCCOC(=O)c1[nH]c2c(c1C)C(=O)CC(c1ccccc1)C2 (centres undefined)	0%	4%	4%	1%	6%	-8%
O=C(c1ccc2ncsc2c1)N1CCCCC1	4%	.	37%	1%	.	.
CCCc1cc(=O)[nH]c2nnc(SCC(=O)Nc3ccc(OC)cc3)n12	5%	.	.	3%	.	.
COc1cccc(C(=O)Nc2cccc(NC(=O)c3ccc(Cl)cc3Cl)c2)c1	1%[12.3 µM]	.	.	-4%	.	.
CCOc1cc(CNc2ccc(N3CCOCC3)cc2)cc(Br)c1OCC	11%	?	3%	-10%	-14%	32µM*
CCc1ccc[n+](-c2[nH]c(=O)sc2/C=N/NC([S-])=Nc2ccccc2)c1	0%	0%	1%	3%	3.5µM*	-24%
O=C1CC(c2ccccc2)CC2=C1C1(CCCCC1)N=C(Nc1nc3ccccc3o1)N2 (centres undefined)	1%	.	.	.	.	.
CCOC(=O)CCCCC(=O)c1[nH]c(=O)[nH]c1CSc1nc(C)cc(=O)[nH]1	11%	i	-3%	-3%	11%	7.9µM*
O=C(N/N=C/c1ccc(O)c2ncccc12)c1cccc(Br)c1	9%	0%	-11%	-9%	-22%	7.9µM*
NS(=O)(=O)c1ccc(-c2ccc(C=C3C(=O)c4ccccc4C3=O)o2)cc1	.	.	33%	-3%	.	2%
Cc1ccc(CNC(=O)c2cc(Sc3ccc(F)cc3F)nc3ccccc23)cc1	5%	.	.	-1%	.	.
CCOC(=O)C1=C(CSc2nc(-c3ccccc3)ccc2C#N)OC(N)=C(C#N)C1c1cccnc1 (centres undefined)	3%	-22%	-3%	-8%	-9%	.
O=C(CNC(=O)c1ccncc1)N/N=C/c1ccc(O)cc1O	-3%	-5%	-3%	-8%	20µM*	-29%
O=C1c2ccccc2-c2onc3c(N4CCN(CCO)CC4)cc(N4CCN(C(=O)c5ccco5)CC4)c1c23	15%	.	3%	-20%	.	.
C[C@@H](NC(=O)c1nc[nH]c1C(=O)N[C@@H](Cc1ccccc1)C(=O)OCc1ccccc1)c1ccccc1	9%	-26%	-2%	-15%	0%	-16%
CCOC(=O)c1c(-c2ccc(OC)cc2)csc1NC(=O)CNCc1ccco1	0%	-3%	2%	-7%	-1%	-6%
CCOc1ccc(CCNC(=O)CSCc2nc(-c3cccc(C)c3)oc2C)cc1OCC	1%	.	.	-6%	.	.
COc1ccccc1N1CSC2=C(C#N)C(c3ccc(SC)cc3)CC(=O)N2C1 (centres undefined)	6%	?	-3%	-30%	22µM*	22µM*
Nc1ccccc1N=Nc1ccccc1N	.	.	16%	-3%	.	8.9µM*
S=C([S-])NCCNC(=S)[S-].[Zn+2]	14µM*	32µM*	16µM*	.	.	.
